In PubChem BioAssay (NCI):
Compounds without any hit were thinned out: in the full panel of roughly 83,000, 20% have a hit.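 Percent growth is the endpoint: 0 to 100 indicates growth inhibition (40 means 60% inhibition), 0 means no net growth, and negative values indicate cell death.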 Activity calls are given as the source filed them. The calls were made as follows: active = growth percent below 10; inactive = the rest.

Experiments:
Assay in all cases: NCI-60 one-dose screen, 48 h (100 = growth as untreated, 0 = no growth, -100 = all killed)
Conditions in all cases: 10 µM unless noted
[1] = tested on: HCT-15 colon
[2] = tested on: SNB-75 CNS
[3] = tested on: SNB-19 CNS
[4] = tested on: U251 CNS
[5] = tested on: PC-3 prostate
[6] = tested on: SK-MEL-5 melanoma
[7] = tested on: UACC-62 melanoma
[8] = tested on: LOX IMVI melanoma
[9] = tested on: SK-MEL-28 melanoma

Measured: growth

CCNCCNc1cc(-c2ccc(C(F)(F)F)cc2)c(C#N)c2nc3ccccc3n12
active: [1] -75.4% | [2] -95.5% | [3] -78.1% | [4] -87.1% | [5] -72.6% | [6] -91.8% | [7] -74.4% | [8] -95.4% | [9] -86.4%

N#Cc1c(-c2ccccc2)[nH]c2ncc(-c3ccccc3)n2c1=O
inactive: [1] 93.5% | [2] 78.8% | [3] 105% | [4] 93.1% | [5] 74.6% | [6] 87.7% | [7] 87.8% | [8] 86.8% | [9] 102%

O=S(=O)(NCCCNc1nccc(-c2c(-c3ccc(F)c(O)c3)nc3sccn23)n1)c1ccccc1
active: [7] 5.45%
inactive: [1] 68.5% | [2] 105% | [3] 104% | [4] 90.2% | [5] 61.5% | [6] 51.1% | [8] 18% | [9] 24.1%

O=CN1N=C(c2cccc(Nc3ccnc4cc(Cl)ccc34)c2)CC1c1ccccc1 (stereo unspecified)
inactive: [1] 19.6% | [3] 40.3% | [4] 16.9% | [5] 24.2% | [6] 17.9% | [7] 34.7% | [8] 20.6% | [9] 49.5%
active: [2] -9.35%

Nc1c(C(=O)Nc2ccncc2)sc2nc3c(cc12)C(O)CCC3 (stereo unspecified)
inactive: [1] 86.3% | [2] 105% | [3] 95.4% | [4] 91.6% | [5] 94.6% | [6] 92.4% | [7] 80% | [8] 105% | [9] 85.5%

O=c1[nH]c(-c2ccccc2)nc2sc3cc(O)ccc3c12
inactive: [1] 69.4% | [2] 83.2% | [3] 99.8% | [4] 84.1% | [5] 77.3% | [6] 86.3% | [7] 73.6% | [8] 82.7% | [9] 93.9%

C=C(C)[C@@H]1CC[C@]2(C(=O)N3CCOCC3)CC[C@]3(C)[C@H](CC[C@@H]4[C@@]5(C)C/C(=C/c6ccncc6)C(=O)C(C)(C)[C@@H]5CC[C@]43C)[C@@H]12
inactive: [1] 42.6% | [2] 78.5% | [3] 76.9% | [4] 55.7% | [5] 25.2% | [6] 60.6% | [7] 43.1% | [8] 60% | [9] 74%

C=CCSc1nnc(NC(=O)CCl)s1
active: [8] 7.79%
inactive: [1] 89.7% | [2] 103% | [3] 89.8% | [4] 92% | [5] 103% | [6] 88% | [7] 88.8% | [9] 99%

CCc1ccc(CCCC(=O)O)cc1
inactive: [1] 101% | [2] 87.9% | [3] 95.7% | [4] 101% | [5] 96.8% | [6] 102% | [7] 96.8% | [8] 99.5% | [9] 108%

C=C1C(=O)O[C@H]2[C@H]1CC/C(COC(=O)C(=O)c1cn(C)c3ccc(Cl)cc13)=C\CC[C@@]1(C)O[C@@H]21
active: [1] -62.8% | [2] -98.3% | [3] -75% | [4] -95.3% | [5] -70.5% | [6] -100% | [7] -82.5% | [8] -84.5% | [9] -64.6%

CCN1CCN(C(=O)[C@]23CCC(C)(C)C[C@@H]2C2=CC[C@@H]4[C@@]5(C)CCC(=O)C(C)(C)[C@@H]5CC[C@@]4(C)[C@]2(C)CC3)CC1
inactive: [1] 33.6% | [2] 15.6% | [3] 71.1% | [4] 46.8% | [5] 26.1% | [6] 49.2% | [7] 47.3% | [8] 43.8% | [9] 64.3%

CC1CCc2c(C(=O)Nc3ncc(Cc4cccc([N+](=O)[O-])c4)s3)csc2C1 (stereo unspecified)
inactive: [1] 26.2% | [3] 31.8% | [4] 26.9% | [5] 35.7% | [6] 21.1% | [7] 13.9% | [8] 20% | [9] 60.7%
active: [2] -14.6%

Nc1nc(N)c(-c2ccc(Cl)c(Cl)c2)c(CBr)n1
inactive: [1] 43% | [2] 95% | [3] 94% | [4] 65.4% | [5] 65.2% | [6] 62.6% | [7] 57% | [8] 34.9% | [9] 103%

COc1ccc(CNc2c3ccccc3nc3ccccc23)cc1
inactive: [1] 22% | [2] 61.8% | [3] 34% | [4] 36.5% | [5] 34% | [6] 62.2% | [7] 55.8% | [8] 20.9% | [9] 79.6%

Cc1csc(Nc2nc(-c3ccccn3)nc(C(Cl)(Cl)Cl)n2)n1
inactive: [1] 57.2% | [2] 90.1% | [3] 80.9% | [4] 62.2% | [5] 91.1% | [6] 86.2% | [7] 84.3% | [8] 49.4% | [9] 87.6%

Cc1ccc(-c2nc([P+](c3ccccc3)(c3ccccc3)c3ccccc3)c(S(=O)(=O)c3ccc(C)cc3)o2)cc1
inactive: [3] 53.5% | [5] 11.2% | [6] 48.7% | [7] 26.1% | [9] 24.6%
active: [1] 4.17% | [2] -11.3% | [4] 3.23% | [8] -31.7%

CC1=C2[C@@H](CC1)[C@]1(C)O[C@@](C(C)C)(C[C@H]1OC(=O)[C@H](C)O)[C@H]2OC(=O)/C=C/c1ccccc1
inactive: [1] 83.6% | [2] 66.4% | [3] 85.1% | [4] 79% | [5] 58.3% | [6] 90.3% | [7] 66% | [8] 84.6% | [9] 108%

COc1ccc2c(c1OC)CO[C@@H]2[C@H]1c2c(cc3c(c2OC)OCO3)CCN1S(=O)(=O)c1cn(C)cn1
active: [4] 9.29%
inactive: [1] 13.5% | [2] 27.7% | [3] 33.2% | [5] 24% | [6] 23.4% | [7] 27.6% | [8] 38% | [9] 55.3%

Nc1ncnc2c1C(c1ccccc1)c1ccc3ccccc3c1O2 (stereo unspecified)
inactive: [1] 96.5% | [2] 64.7% | [3] 80.7% | [4] 86.4% | [5] 70.5% | [6] 77.7% | [7] 68.5% | [8] 72.1% | [9] 103%

COc1cc(C2c3cc(OC(C)=O)c(OC)cc3CC3C(=O)OCC32)ccc1OC(C)=O (stereo unspecified)
inactive: [1] 104% | [2] 94.5% | [3] 116% | [4] 92.6% | [5] 68.3% | [6] 109% | [7] 103% | [8] 103% | [9] 122%

CN(C)c1ccc(C(=O)OCCCCCCl)cc1
inactive: [1] 100% | [2] 78.4% | [3] 95.6% | [4] 99.7% | [5] 87.1% | [6] 98.5% | [7] 94.5% | [8] 102% | [9] 103%

COc1ccc(C(C)=O)cc1S(=O)(=O)Nc1c(N)nc(SC)[nH]c1=O
inactive: [1] 100% | [2] 98.2% | [3] 109% | [4] 111% | [5] 104% | [6] 100% | [7] 97.1% | [8] 96.3% | [9] 109%

CCCCNC(=O)CC1=C(C)/C(=C/c2[nH]c(-c3ccc[nH]3)cc2OC)N=C1C
inactive: [2] 65.3% | [3] 67.1% | [4] 28.7% | [9] 31%
active: [1] 2.62% | [5] 6.07% | [6] 1.34% | [7] -28.9% | [8] -36.9%

C1CCC([PH+](C2CCCCC2)C2CCCCC2[PH+](C2CCCCC2)C2CCCCC2)CC1.[Au].[CH-]1CCCCC1C1CCCC[N-]1 (stereo unspecified)
active: [1] -26.2% | [2] -31.8% | [3] -96.6% | [4] -84.3% | [5] -16.7% | [6] -98% | [7] -79.7% | [8] -96.5% | [9] -83.2%

CC1(C)COB(OCC(C)(C)COB2OCC(C)(C)CO2)OC1
inactive: [1] 108% | [2] 107% | [3] 110% | [4] 98.2% | [5] 94.2% | [6] 93.2% | [7] 106% | [8] 96% | [9] 113%

O=C(CSc1nc2sc3c(c2c(=O)n1-c1ccccc1)CCCCC3)N/N=C/c1cccc([N+](=O)[O-])c1
active: [2] 6.05%
inactive: [1] 53.8% | [3] 83.6% | [4] 49.1% | [5] 38.5% | [6] 67.6% | [7] 65.9% | [8] 76.5% | [9] 74%

Oc1c(Br)cc(Br)c2ccc(Cn3cc(-c4ccccc4C(F)(F)F)nn3)nc12
inactive: [1] 62.7% | [2] 80.8% | [3] 94.3% | [4] 106% | [5] 104% | [6] 103% | [7] 95.5% | [8] 77.2% | [9] 96.9%

CC(C)=CCC[C@](C)(O)[C@H]1CC[C@]2(C)[C@@H]1CC[C@@H]1[C@@]3(C)C/C(=C/c4ccco4)C(=O)C(C)(C)[C@@H]3CC[C@]12C
inactive: [1] 110% | [2] 92.7% | [3] 103% | [4] 101% | [5] 97.4% | [6] 102% | [7] 91.7% | [8] 101% | [9] 102%

C=C1C(=O)O[C@H]2[C@H]1CC/C(COC(=O)NCc1ccc(Cn3c(=O)sn(CCCCC)c3=O)cc1)=C\CC[C@@]1(C)O[C@@H]21
inactive: [1] 16.8% | [2] 74.4% | [3] 85.9% | [4] 52% | [5] 46.4% | [6] 91.6% | [7] 46.5% | [9] 47%
active: [8] -11.6%
